In PubChem BioAssay (EPA / NIEHS):
Inconclusive results are not listed. Calls of active or inactive are those of the source. How the source made its calls, unless noted: active means hit-call score of the fitted dose curve at least 0.9, where 1 is the maximum; inconclusive means response in the unintended direction; inactive means score below 0.9.

Legend:
[1] = biological target: Cellular tumor antigen p53 (Homo sapiens) (UniProt P04637); test: TOX21_p53_BLA_p2_ratio: Tox21 HCT-116 p53 Agonism Beta-lactamase Assay, Ratio, Phase 2 (AID 2283592)
Sequence of Cellular tumor antigen p53 (Homo sapiens) (P04637 whole entry, looked up): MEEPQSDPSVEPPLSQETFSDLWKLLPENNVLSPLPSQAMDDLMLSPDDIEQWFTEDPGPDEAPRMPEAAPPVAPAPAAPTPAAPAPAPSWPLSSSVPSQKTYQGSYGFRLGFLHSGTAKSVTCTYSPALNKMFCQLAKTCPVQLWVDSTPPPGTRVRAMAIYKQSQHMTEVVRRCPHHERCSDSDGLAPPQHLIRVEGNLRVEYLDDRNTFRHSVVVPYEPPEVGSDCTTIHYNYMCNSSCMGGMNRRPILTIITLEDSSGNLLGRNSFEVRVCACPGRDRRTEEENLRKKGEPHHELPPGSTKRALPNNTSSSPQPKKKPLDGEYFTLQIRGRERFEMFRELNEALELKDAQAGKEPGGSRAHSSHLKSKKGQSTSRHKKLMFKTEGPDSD
Procedure, shortened: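 HCT-116 cells with p53-responsive beta-lactamase reporter, 4000 cells/well, preincubated 5 h, then compound in DMSO (217-fold dilution) for 16 h at 37C. CCF4-AM substrate 2 h at room temperature; 460/530 nm emission ratio fitted upward versus DMSO.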

[2] = biological target: Cellular tumor antigen p53 (Homo sapiens) (UniProt P04637); test: TOX21_p53_BLA_p3_ratio: Tox21 HCT-116 p53 Agonism Beta-lactamase Assay, Ratio, Phase 3 (AID 2283596)
Procedure, shortened: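 HCT116 p53-bla cells (4000/well) given compound in DMSO (217-fold dilution) after 5 h, incubated 16 h at 37C. CCF4-AM substrate 2 h at room temperature; 460/530 nm emission ratio, gain fitted against DMSO.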

[3] = biological target: Cellular tumor antigen p53 (Homo sapiens) (UniProt P04637); test: TOX21_p53_BLA_p5_ratio: Tox21 HCT-116 p53 Agonism Beta-lactamase Assay, Ratio, Phase 5 (AID 2283599)
Procedure, shortened: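 HCT-116 p53-bla cells (4000/well) plated 5 h, dosed with compound (217-fold DMSO dilution) for 16 h at 37 C; CCF4-AM substrate 2 h at room temperature. Activity is the 460/530 nm emission ratio (405 nm excitation), fitted in gain-of-signal direction versus DMSO.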

[4] = TOX21_p53_BLA_p5_viability: Viability Assessment in the Tox21 HCT-116 p53 Agonism Beta-lactamase Assay, Phase 5 (AID 2283600)
Procedure, shortened: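 HCT-116 p53 beta-lactamase reporter cells, 4000/well, were exposed to compound (pin transfer, 217-fold dilution) for 16 hours at 37C. Cellular ATP was read by CellTiter-Glo luminescence after 30 min at room temperature.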

[5] = biological target: Cellular tumor antigen p53 (Homo sapiens) (UniProt P04637); test: TOX21_p53_BLA_p4_ratio: Tox21 HCT-116 p53 Agonism Beta-lactamase Assay, Ratio, Phase 4 (AID 2283601)
Procedure, shortened: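 HCT-116 p53 beta-lactamase reporter cells (4000/well) preincubated 5 h, then compound (217-fold dilution of DMSO stock) for 16 h at 37C. CCF4-AM substrate added 2 h at room temperature; 460/530 nm emission ratio fitted upward versus DMSO.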

[6] = TOX21_p53_BLA_p4_viability: Viability Assessment in the Tox21 HCT-116 p53 Agonism Beta-lactamase Assay, Phase 4 (AID 2283597);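 further: hits lower the luminescence signal meaning cytotoxicity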
Procedure, shortened: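 HCT-116 p53-bla cells, 4000/well, dosed after 5 h attachment and incubated 16 h at 37 °C, 5% CO2. Viability from CellTiter-Glo ATP luminescence after 30 min at room temperature, taken after the beta-lactamase read; loss of signal indicates cytotoxicity.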

[7] = UKN5_HCS_SBAD2_cell_viability: Viability Assessment in the University of Konstanz (UKN) Leist Lab Neurite Outgrowth Assay in human iPSC-derived immature Dorsal Root Ganglia Neurons (UKN5) (AID 2284056; active means hit-call score of the fitted dose curve at least 0.9, where 1 is the maximum; inactive means score below 0.9)
Procedure, shortened: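 iPSC-derived immature peripheral neurons (SBAD2) seeded on Matrigel with CHIR99021, SU5402 and DAPT, dosed 1 h later for 24 h. Viability from Hoechst H-33342 and calcein-AM live staining, high-content imaging; bidirectional fit versus DMSO.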

[8] = UKN5_HCS_SBAD2_neurite_outgrowth: University of Konstanz (UKN) Leist Lab Neurite Outgrowth Assay in human iPSC-derived immature Dorsal Root Ganglia Neurons (UKN5) (AID 2284070; active means hit-call score of the fitted dose curve at least 0.9, where 1 is the maximum; inactive means score below 0.9); conditions: actives raise or lower the signal
Procedure, shortened: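 SBAD2 iPSC-derived immature peripheral neurons on Matrigel, 100.000 cells/cm2, medium with CHIR99021 (1.5 uM), SU5402 (5 uM), DAPT (5 uM); compound added 1 h post-seeding for 24 h. Calcein-AM neurite area by high-content imaging; Hoechst H-33342 viability; bidirectional fit vs DMSO.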

[9] = UKN2_HCS_IMR90_neural_migration: University of Konstanz (UKN) Leist Lab Neural Crest Cell Migration Assay in human induced IMR90 Pluripotent Stem Cells (UKN2) (AID 2284204; active means hit-call score of the fitted dose curve at least 0.9, where 1 is the maximum; inactive means score below 0.9); conditions: actives raise or lower the signal
Procedure, shortened: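 iPSC-derived IMR90 neural crest cells seeded around stoppers on PLO/laminin/fibronectin; migration started in N2-S medium with EGF/FGF, compounds added after 24 h for 24 h. Migration into cell-free area imaged after calcein-AM/Hoechst staining; bidirectional fit versus DMSO.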

[10] = UKN2_HCS_IMR90_cell_viability: Viability Assessment in the University of Konstanz (UKN) Leist Lab Neural Crest Cell Migration Assay in human induced IMR90 Pluripotent Stem Cells (UKN2) (AID 2284233; active means hit-call score of the fitted dose curve at least 0.9, where 1 is the maximum; inactive means score below 0.9;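 further: viability of neural crest cells differentiated from IMR90 iPSC measured by calcein-AM fluorescence imaging; cells exposed to compound for 24 h after a 24 h migration phase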)
Procedure, shortened: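 Neural crest cells derived from IMR90 iPSC migrate into a stopper-free zone for 24 h in EGF/FGF medium, then are exposed to compound for 24 h. Viability assessed by calcein-AM and Hoechst staining with high-content imaging, fitted bidirectionally versus DMSO.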

Measured: AC50

S=C=NCc1ccccc1
active: [2] 42.9 µM
inactive: [1] | [3] | [4] | [5]

CC(C)NCC(O)c1ccc(N)c(C#N)c1 (stereo not drawn)
inactive: [1] | [2] | [3] | [4] | [5]

CC(=O)Oc1ccc2c3c1O[C@H]1[C@@H](OC(C)=O)C=C[C@H]4[C@@H](C2)N(C)CC[C@@]341
not listed: [3] | [5]
inactive: all other assays above
